Compounds without any hit were thinned out: in the full panel of roughly 79,000, 15% have a hit. Rule as the data show it: active = growth inhibition above about 70%; inactive = the rest.
Key:
[1] = NCI Yeast Anticancer Drug Screen. Data for the rad50 strain (AID 155);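 also: 0% = growth of vehicle-only cultures of the same strain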; conditions: S. cerevisiae rad50 strain growth inhibition; at 50.0 µM; stronger effect = higher value
Procedure, shortened: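 Growth of the mutant yeast was measured after compound exposure and referenced to vehicle-treated cultures.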

[2] = NCI Yeast Anticancer Drug Screen. Data for the mec2-1 strain (AID 157); conditions: S. cerevisiae mec2-1 strain, at 50.0 µM, stronger effect = higher value
Procedure, shortened: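 Compounds were applied to mec2-1 yeast cells. Their growth was then compared with that of vehicle-treated cultures to give growth inhibition.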

[3] = NCI Yeast Anticancer Drug Screen. Data for the sgs1 mgt1 strain (AID 161);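 also: 0% = growth of cultures given vehicle only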; conditions: S. cerevisiae sgs1 mgt1 strain, at 50.0 µM, stronger effect = higher value
Procedure, shortened: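 Growth of a repair-deficient yeast mutant was monitored after compound treatment and expressed as inhibition relative to vehicle-treated cultures.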

[4] = NCI Yeast Anticancer Drug Screen. Data for the cln2 rad14 strain (AID 165);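 also: 0% = growth equal to vehicle treated cultures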; conditions: S. cerevisiae cln2 rad14 strain, at 50.0 µM, stronger effect = higher value
Procedure, shortened: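 Strain: cln2 rad14 yeast, altered in cell cycle control and DNA damage repair. Read-out: growth inhibition vs vehicle.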

[5] = NCI Yeast Anticancer Drug Screen. Data for the bub3 strain (AID 167); conditions: S. cerevisiae bub3 mutant strain, at 50.0 µM, stronger effect = higher value
Procedure, shortened: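 Whole-cell yeast assay. The mutant strain was incubated with compounds, and growth inhibition was determined by comparison with vehicle-treated cells.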

[6] = NCI Yeast Anticancer Drug Screen. Data for the mlh1 rad18 strain (AID 175); conditions: S. cerevisiae mlh1 rad18 strain growth inhibition; at 50.0 µM; stronger effect = higher value
Procedure, shortened: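 A repair-deficient yeast strain is exposed to test compound, and growth is scored relative to vehicle-treated controls.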

Measured: growth inhibition

CC(C)N=C(c1ccccc1)N(O)c1ccccc1
inactive: [1] -0.4% | [2] 3.15% | [3] -0.75% | [4] -10.3% | [5] 4.2% | [6] 5.05%

Cc1cc2c(C)n(Cc3ccc(Cl)cc3Cl)nc2c(C#N)c1C
inactive: [1] -11.2% | [2] -7.05% | [3] -9.6% | [4] 20.2% | [5] -2.45% | [6] -3.9%

Cc1ccc(Cc2ccccc2C(=O)O)cc1
inactive: [1] -5.95% | [2] 1.55% | [3] -2.3% | [4] -42.9% | [5] -2.45% | [6] -6.05%

COc1cc2c(cc1OC)[C@H]1C(COC(=O)c3ccccc3)CSC(=Nc3ccccc3)N1CC2 (stereo partly specified)
inactive: [1] 21.9% | [2] 17.6% | [3] 36% | [4] 49.8% | [5] 36.9% | [6] 22.3%

CC(=O)Nc1nc(C)c(S(=O)(=O)Cl)s1
inactive: [1] 27.5% | [2] 10.4% | [3] 33% | [4] 23.2% | [5] 14.8% | [6] 19.6%

c1ccc(-c2cc(-c3ccccc3)n(-c3ccccc3)c2-c2ccccc2)cc1
inactive: [1] 8.45% | [2] 5.85% | [3] 0.45% | [4] -5.35% | [5] 24.4% | [6] -3.35%

CC(=O)Nc1ccc(S(=O)(=O)N2c3ccccc3Sc3ccccc32)cc1
inactive: [1] 8.95% | [2] -5.9% | [3] 4.95% | [4] 3.05% | [5] -1.5% | [6] 4.2%

COc1ccc(C=O)c(NC(=O)C(C)(C)C)c1
inactive: [1] 37.4% | [2] 23.9% | [3] 9.8% | [4] 1.7% | [5] 23.2% | [6] -13.7%

CCCCCCCCCCC(C(=O)O)C1(C(=O)O)CCC(=O)O1 (stereo unspecified)
inactive: [1] -15.7% | [2] -32.4% | [3] -5.8% | [4] 11.4% | [5] -9.4% | [6] -5.25%

CCCCN(CCCC)CCC(O)c1cc(C(F)(F)F)nc2c(C(F)(F)F)cccc12 (stereo unspecified)
inactive: [1] -0.6% | [2] 25.7% | [3] 0.45% | [4] 49.2% | [5] 13.3% | [6] 41.1%

CCc1c2c(cc3c1CC1(C3)Cc3cc4c(c(C(=O)OC)c3C1)CCCC4)CCCC2 (stereo unspecified)
inactive: [1] -18.8% | [2] -16.4% | [3] -20.8% | [4] 9.65% | [5] -14% | [6] -25.9%

C=CCNC(=O)CC(C)(C)C
inactive: [1] 25.6% | [2] 12.3% | [3] 0.35% | [4] 9.3% | [5] 23.9% | [6] 20.2%

CCCCCCCCCCCCCC(=O)Cl
inactive: [1] -52.4% | [2] -4% | [3] -47.2% | [4] -39.9% | [5] -65.5% | [6] -104%

CC1(C)C=Cc2c(ccc(C(=O)Cc3ccccc3)c2O)O1
inactive: [1] 24.1% | [2] 17.4% | [3] 26.4% | [4] -8.1% | [5] 16% | [6] 23.1%

COc1cc2c(C)nc3c4cc5c(cc4ccc3c2cc1OC)OCO5
inactive: [1] -12.4% | [2] 8.2% | [3] 18.2% | [4] -41.9% | [5] 40.2% | [6] 1%

COc1ccc(N2C(=O)C3C=CC(n4[nH]c(=O)n(Cc5ccccc5)c4=O)CC3C2=O)cc1 (stereo unspecified)
inactive: [1] 6.6% | [2] 1.8% | [3] -0.9% | [4] -20.9% | [5] 8.4% | [6] -25.6%

O=C(O)/C=C/c1c(Cl)cccc1Cl
inactive: [1] -14.6% | [2] -8.05% | [3] -11.9% | [4] -37.2% | [5] -18.1% | [6] -5.8%

O=C(O)c1ccccc1C(=O)OC1CC2CCC1C2 (stereo unspecified)
inactive: [1] -26.2% | [2] -22.6% | [3] -10.4% | [4] 24.2% | [5] 12.6% | [6] 1.6%

C/C(=N\N)c1cnc(N)nc1C
inactive: [1] -2.75% | [2] 5.4% | [3] 7.65% | [4] -6.3% | [5] -11.7% | [6] -12.8%

CCC1(C)N=C(C)C(C)S1 (stereo unspecified)
inactive: [1] -7.6% | [2] -1.3% | [3] -13.7% | [4] 4.9% | [5] -16.3% | [6] 6.2%

O=c1oc(=O)c2c1ccc1c2cc2ccc3cccc4ccc1c2c34
inactive: [1] -17.9% | [2] -10.4% | [3] -8.2% | [4] -35.1% | [5] -11.2% | [6] -11.1%

C/C(=N/N(C=O)C[n+]1ccccc1)C(CN(CC(C)C)CC(C)C)C(=O)Nc1ccc(C)cc1C (stereo unspecified)
inactive: [1] -10.4% | [2] 40% | [3] -14.5% | [4] 31.5% | [5] 19.9% | [6] 19.9%

CSCCC(C(=O)O)N(CC1(O)OCC(O)C(O)C1O)N=O (stereo unspecified)
inactive: [1] -18.4% | [2] -24.6% | [3] -17.6% | [4] -9.15% | [5] -11.4% | [6] -11.2%

COc1ccc(C(CC(=O)O)c2ccc(OC)c(OC)c2)c(OC)c1 (stereo unspecified)
inactive: [1] 3.4% | [2] -1.25% | [3] -6.65% | [4] -59.9% | [5] -1.6% | [6] 5.15%

O=C(O)/C(=C\c1ccccc1[N+](=O)[O-])c1ccc(C(F)(F)F)cc1
inactive: [1] 4% | [2] -15.9% | [3] 1.95% | [4] 7.1% | [5] 10.7% | [6] -18.9%

CCOC(=O)c1c2ccc(/C=C/c3ccccc3)ccc-2c(C(=O)OCC)c1N
inactive: [1] -16.6% | [2] -7.25% | [3] -23.9% | [4] 10.6% | [5] -32% | [6] -22.6%

COC(=O)C(CC(=O)c1cc2c(cc1I)OCO2)Cc1cc(OC)c(OC)c(OC)c1I (stereo unspecified)
inactive: [1] -22.9% | [2] -28.8% | [3] -29.8% | [4] -1.65% | [5] -2.45% | [6] -24.9%

N#CCCC(CCC#N)(CCC(CCC#N)(CCC#N)[N+](=O)[O-])[N+](=O)[O-]
inactive: [1] -4.05% | [2] 11% | [3] 10.8% | [4] -11.6% | [5] 8.8% | [6] 6.3%

CSc1ccc(NC(=S)NN(C)C)cc1
inactive: [1] -22.9% | [2] -25.3% | [3] -15.2% | [4] 9.35% | [5] 1.4% | [6] -7.65%

c1ccc(-c2nc3cc4ccccc4cc3nc2-c2ccccc2)cc1
inactive: [1] -17.4% | [2] -12.6% | [3] -4.9% | [4] -35.6% | [5] -25.9% | [6] -18.6%

C=CCN1COc2c(cc3c4c(cccc24)C(=O)O3)C1
inactive: [1] -0.25% | [2] -4.25% | [3] 10.1% | [4] 8.35% | [5] 6.35% | [6] 8.35%

COC(=O)C(N)CSCSC (stereo unspecified)
inactive: [1] -12.8% | [2] 13% | [3] 3.7% | [4] -44% | [5] -13.8% | [6] -5.65%

O=[N+]([O-])c1cc(Br)cc2c1[nH]c1nc3ccc(C(F)(F)F)cc3nc12
inactive: [1] 45.5% | [2] -17.9% | [3] 8.1% | [4] 17.4% | [5] -2.2% | [6] -3.55%

O=C1C=C2CCC[C@H]3OC(=O)C[C@@]23CC1
inactive: [1] 12.4% | [2] 16.2% | [3] 35.3% | [4] 28.4% | [5] -0.95% | [6] 27.4%

Nc1ncnc2c1ncn2C1CCN(CCO)C1=O (stereo unspecified)
inactive: [1] -5.55% | [2] -5.55% | [3] -29.1% | [4] -17.4% | [5] -5.2% | [6] -14.8%

COc1c(NC(=O)CC(C)=O)cccc1NC(=O)CC(C)=O
inactive: [1] -1.2% | [2] 14.4% | [3] -2.05% | [4] 7.95% | [5] -8.25% | [6] -11.3%

Nc1nc(-c2ccccc2)ns1
inactive: [1] 4.9% | [2] -44.1% | [3] 1.4% | [4] 8.4% | [5] -17.8% | [6] -2.3%

[S-]c1n[n+](-c2ccccc2)c(-c2ccc(Cl)cc2)s1
inactive: [1] -2.05% | [2] 5.8% | [3] 7.75% | [4] -3.65% | [5] -4.85% | [6] 0.45%

COc1ccccc1/C=N\NC(=O)c1ccccc1O
inactive: [1] 13.2% | [2] 11.6% | [3] 11.8% | [4] 21.5% | [5] 41% | [6] 11.3%

Nc1nc(Cl)nc2c1ncn2C1CCC(CO)O1 (stereo unspecified)
inactive: [1] -21.2% | [2] 1.35% | [3] -7.9% | [4] 5.5% | [5] 4.15% | [6] 16.1%

C/C(CC(=O)Nc1ccc(C)c(C)c1)=N\N(c1ccccc1)c1ccccc1
inactive: [1] -16.6% | [2] -13.8% | [3] -27% | [4] -3.4% | [5] -17.6% | [6] -20.5%

Source: PubChem BioAssay (NCI)
